# Assay results reported in PubChem BioAssay (NCI).
# This is part of a sample that, as a whole, favours compounds with a hit. Of some 79,000 tested, about 15% had one in any assay. Values without a mark were called inactive. Active and inactive are the calls of the source. Rule as the data show it: active = growth inhibition above about 70%; inactive = the rest.
# Columns and labels:
# [1] = NCI Yeast Anticancer Drug Screen. Data for the rad52 strain (AID 147);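 also: 0% = growth of vehicle-treated control cultures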; details: S. cerevisiae rad52 mutant growth inhibition, hits give high values
# In short: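 Read-out: growth inhibition versus vehicle-treated controls. Cells were a DNA repair-deficient yeast strain treated with compounds.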
# [2] = NCI Yeast Anticancer Drug Screen. Data for the wt1 strain (AID 149);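 also: 0% = growth of vehicle-treated wt1 cultures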; details: S. cerevisiae wt1 strain (SPY 50644) growth inhibition, hits give high values
# In short: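 Vehicle-normalised growth inhibition; strain wt1; compound exposure.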
# [3] = NCI Yeast Anticancer Drug Screen. Data for the rad50EPP+ strain (AID 151);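 also: 0% = growth of vehicle-treated control cultures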; details: S. cerevisiae rad50 mutant strain, hits give high values
# In short: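 Growth inhibition read against vehicle controls in rad50EPP+ yeast, a strain altered in DNA damage repair, after compound exposure.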
# [4] = NCI Yeast Anticancer Drug Screen. Data for the mgt1 strain (AID 153); details: S. cerevisiae mgt1 mutant growth inhibition, hits give high values
# In short: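 mgt1 yeast grown with test compound; read-out is growth inhibition versus vehicle-treated cultures.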
# [5] = NCI Yeast Anticancer Drug Screen. Data for the rad50 strain (AID 155);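 also: 0% = growth of vehicle-only cultures of the same strain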; details: S. cerevisiae rad50 strain growth inhibition, hits give high values
# In short: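 A DNA repair-deficient yeast mutant serves as the test organism; compound-induced growth inhibition is calculated against vehicle-treated cells.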
# [6] = NCI Yeast Anticancer Drug Screen. Data for the mec2-1 strain (AID 157); details: S. cerevisiae mec2-1 strain, hits give high values
# In short: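 Yeast mec2-1 mutant treated with compound. Readout: growth inhibition vs vehicle controls.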
# [7] = NCI Yeast Anticancer Drug Screen. Data for the rad14 strain (AID 159);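 also: 0% = growth of vehicle-treated control cultures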; details: S. cerevisiae rad14 strain growth inhibition, hits give high values
# In short: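 Vehicle-treated cultures served as the baseline for growth inhibition of a DNA repair-mutant yeast strain exposed to each compound.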
# [8] = NCI Yeast Anticancer Drug Screen. Data for the sgs1 mgt1 strain (AID 161);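 also: 0% = growth of cultures given vehicle only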; details: S. cerevisiae sgs1 mgt1 strain, hits give high values
# In short: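 Inhibition of yeast growth, normalised to vehicle-treated controls, is reported for a strain bearing genetic alterations in DNA damage repair.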
# [9] = NCI Yeast Anticancer Drug Screen. Data for the CLN2oe strain (AID 163);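 also: 0% = growth of vehicle-only control cultures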; details: S. cerevisiae CLN2oe strain, hits give high values
# In short: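 Read-out: yeast growth inhibition, expressed relative to vehicle-only controls. The strain bears an engineered cell-cycle alteration.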
# [10] = NCI Yeast Anticancer Drug Screen. Data for the cln2 rad14 strain (AID 165);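 also: 0% = growth equal to vehicle treated cultures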; details: S. cerevisiae cln2 rad14 strain, hits give high values
# In short: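 cln2 rad14 yeast strain; compound exposure; growth inhibition read vs vehicle controls.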
# [11] = NCI Yeast Anticancer Drug Screen. Data for the bub3 strain (AID 167); details: S. cerevisiae bub3 mutant strain, hits give high values
# In short: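 Inhibition values come from growth of compound-treated mutant yeast normalised to vehicle-treated controls.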
# [12] = NCI Yeast Anticancer Drug Screen. Data for the wt2 strain (AID 169);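 also: 0% = growth of vehicle-treated yeast cultures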; details: S. cerevisiae wt2 strain growth inhibition, hits give high values
# In short: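 Read-out: growth inhibition versus vehicle-treated control cultures after compound exposure of the yeast strain.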
# [13] = NCI Yeast Anticancer Drug Screen. Data for the mlh1 strain (AID 171);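 also: 0% = growth of vehicle-treated control cultures of the same strain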; details: S. cerevisiae mlh1 strain growth inhibition, hits give high values
# In short: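 Read-out: growth inhibition versus vehicle controls. Strain: engineered yeast with a defined DNA repair or cell cycle defect, compound-treated.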
# [14] = NCI Yeast Anticancer Drug Screen. Data for the sgs1 strain (AID 173);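 also: 0% = growth of vehicle-only control cultures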; details: S. cerevisiae sgs1 mutant, hits give high values
# In short: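 Read-out: yeast growth inhibition relative to vehicle controls, following compound exposure of a strain with a defined DNA repair/cell cycle alteration.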
# [15] = NCI Yeast Anticancer Drug Screen. Data for the mlh1 rad18 strain (AID 175); details: S. cerevisiae mlh1 rad18 strain growth inhibition, hits give high values
# In short: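 Yeast w/ defined DNA-repair lesions; compound exposure; growth vs vehicle controls → % inhibition.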
# [16] = NCI Yeast Anticancer Drug Screen. Data for the rad18 strain (AID 177); details: S. cerevisiae rad18 mutant growth inhibition, hits give high values
# In short: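 Readout: growth inhibition vs vehicle controls. Cells: genetically altered yeast strain, DNA repair defect.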
# [17] = at 5.0 µM (retest, dose inferred, filed as 0.5)
# [18] = at 50.0 µM (retest, dose inferred, filed as 5.0)
smiles,measurement,setting,value
O=C(NC(Nc1ccc(F)c(Cl)c1)(C(F)(F)F)C(F)(F)F)C(C(F)(F)F)C(F)(F)F,growth inhibition,[1]; at 1.2 µM,-2%
same,growth inhibition,[1]; at 3.7 µM,12%
same,growth inhibition,[1]; at 11.0 µM,70% (active)
same,growth inhibition,[1]; at 33.0 µM,93% (active)
same,growth inhibition,[1]; at 100.0 µM,97% (active)
same,growth inhibition,[2]; at 1.2 µM,8%
same,growth inhibition,[2]; at 3.7 µM,7%
same,growth inhibition,[2]; at 11.0 µM,48%
same,growth inhibition,[2]; at 33.0 µM,96% (active)
same,growth inhibition,[2]; at 100.0 µM,98% (active)
same,growth inhibition,[3]; at 1.2 µM,-7%
same,growth inhibition,[3]; at 3.7 µM,-13%
same,growth inhibition,[3]; at 11.0 µM,-25%
same,growth inhibition,[3]; at 33.0 µM,-16%
same,growth inhibition,[3]; at 100.0 µM,2%
same,growth inhibition,[4]; at 1.2 µM,26%
same,growth inhibition,[4]; at 3.7 µM,25%
same,growth inhibition,[4]; at 11.0 µM,54%
same,growth inhibition,[4]; at 33.0 µM,94% (active)
same,growth inhibition,[4]; at 100.0 µM,98% (active)
same,growth inhibition,[5]; at 1.2 µM,8%
same,growth inhibition,[5]; at 3.7 µM,17%
same,growth inhibition,[5]; [17],28%
same,growth inhibition,[5]; at 11.0 µM,44%
same,growth inhibition,[5]; at 33.0 µM,91% (active)
same,growth inhibition,[5]; [18],96% (active)
same,growth inhibition,[5]; at 50.0 µM,24.6%
same,growth inhibition,[5]; at 100.0 µM,96% (active)
same,growth inhibition,[6]; at 1.2 µM,8%
same,growth inhibition,[6]; at 3.7 µM,23%
same,growth inhibition,[6]; [17],3%
same,growth inhibition,[6]; at 11.0 µM,74% (active)
same,growth inhibition,[6]; at 33.0 µM,97% (active)
same,growth inhibition,[6]; [18],92% (active)
same,growth inhibition,[6]; at 50.0 µM,27.6%
same,growth inhibition,[6]; at 100.0 µM,98% (active)
same,growth inhibition,[7]; at 1.2 µM,9%
same,growth inhibition,[7]; at 3.7 µM,19%
same,growth inhibition,[7]; at 11.0 µM,26%
same,growth inhibition,[7]; at 33.0 µM,85% (active)
same,growth inhibition,[7]; at 100.0 µM,94% (active)
same,growth inhibition,[8]; [17],17%
same,growth inhibition,[8]; [18],72% (active)
same,growth inhibition,[8]; at 50.0 µM,36%
same,growth inhibition,[9]; at 1.2 µM,9%
same,growth inhibition,[9]; at 3.7 µM,32%
same,growth inhibition,[9]; at 11.0 µM,92% (active)
same,growth inhibition,[9]; at 33.0 µM,97% (active)
same,growth inhibition,[9]; at 100.0 µM,97% (active)
same,growth inhibition,[10]; [17],43%
same,growth inhibition,[10]; [18],98% (active)
same,growth inhibition,[10]; at 50.0 µM,88% (active)
same,growth inhibition,[11]; at 1.2 µM,5%
same,growth inhibition,[11]; at 3.7 µM,15%
same,growth inhibition,[11]; [17],20%
same,growth inhibition,[11]; at 11.0 µM,80% (active)
same,growth inhibition,[11]; at 33.0 µM,95% (active)
same,growth inhibition,[11]; [18],95% (active)
same,growth inhibition,[11]; at 50.0 µM,75% (active)
same,growth inhibition,[11]; at 100.0 µM,97% (active)
same,growth inhibition,[12]; at 1.2 µM,1%
same,growth inhibition,[12]; at 3.7 µM,34%
same,growth inhibition,[12]; at 11.0 µM,86% (active)
same,growth inhibition,[12]; at 33.0 µM,99% (active)
same,growth inhibition,[12]; at 100.0 µM,99% (active)
same,growth inhibition,[13]; at 1.2 µM,26%
same,growth inhibition,[13]; at 3.7 µM,25%
same,growth inhibition,[13]; at 11.0 µM,54%
same,growth inhibition,[13]; at 33.0 µM,94% (active)
same,growth inhibition,[13]; at 100.0 µM,98% (active)
same,growth inhibition,[14]; at 1.2 µM,8%
same,growth inhibition,[14]; at 3.7 µM,14%
same,growth inhibition,[14]; at 11.0 µM,42%
same,growth inhibition,[14]; at 33.0 µM,93% (active)
same,growth inhibition,[14]; at 100.0 µM,96% (active)
same,growth inhibition,[15]; [17],21%
same,growth inhibition,[15]; [18],90% (active)
same,growth inhibition,[15]; at 50.0 µM,93.4% (active)
same,growth inhibition,[16]; at 1.2 µM,22%
same,growth inhibition,[16]; at 3.7 µM,14%
same,growth inhibition,[16]; at 11.0 µM,40%
same,growth inhibition,[16]; at 33.0 µM,83% (active)
same,growth inhibition,[16]; at 100.0 µM,92% (active)
O=C1c2ccccc2-c2n[nH]c3cccc1c23,growth inhibition,[1]; at 1.2 µM,-28%
same,growth inhibition,[1]; at 3.7 µM,10%
same,growth inhibition,[1]; at 11.0 µM,69%
same,growth inhibition,[1]; at 33.0 µM,84% (active)
same,growth inhibition,[1]; at 100.0 µM,78% (active)
same,growth inhibition,[2]; at 1.2 µM,-21%
same,growth inhibition,[2]; at 3.7 µM,-28%
same,growth inhibition,[2]; at 11.0 µM,-12%
same,growth inhibition,[2]; at 33.0 µM,10%
same,growth inhibition,[2]; at 100.0 µM,11%
same,growth inhibition,[3]; at 1.2 µM,7%
same,growth inhibition,[3]; at 3.7 µM,69%
same,growth inhibition,[3]; at 11.0 µM,86% (active)
same,growth inhibition,[3]; at 33.0 µM,88% (active)
same,growth inhibition,[3]; at 100.0 µM,73% (active)
same,growth inhibition,[4]; at 1.2 µM,-40%
same,growth inhibition,[4]; at 3.7 µM,-32%
same,growth inhibition,[4]; at 11.0 µM,-10%
same,growth inhibition,[4]; at 33.0 µM,27%
same,growth inhibition,[4]; at 100.0 µM,32%
same,growth inhibition,[5]; at 1.2 µM,-21%
same,growth inhibition,[5]; at 3.7 µM,29%
same,growth inhibition,[5]; [17],100% (active)
same,growth inhibition,[5]; at 11.0 µM,67%
same,growth inhibition,[5]; at 33.0 µM,79% (active)
same,growth inhibition,[5]; [18],99% (active)
same,growth inhibition,[5]; at 50.0 µM,69.2%
same,growth inhibition,[5]; at 100.0 µM,74% (active)
same,growth inhibition,[6]; at 1.2 µM,-67%
same,growth inhibition,[6]; at 3.7 µM,-38%
same,growth inhibition,[6]; [17],100% (active)
same,growth inhibition,[6]; at 11.0 µM,-5%
same,growth inhibition,[6]; at 33.0 µM,26%
same,growth inhibition,[6]; [18],100% (active)
same,growth inhibition,[6]; at 50.0 µM,54.3%
same,growth inhibition,[6]; at 100.0 µM,46%
same,growth inhibition,[7]; at 1.2 µM,-18%
same,growth inhibition,[7]; at 3.7 µM,-24%
same,growth inhibition,[7]; at 11.0 µM,-6%
same,growth inhibition,[7]; at 33.0 µM,23%
same,growth inhibition,[7]; at 100.0 µM,28%
same,growth inhibition,[8]; [17],-5%
same,growth inhibition,[8]; [18],86% (active)
same,growth inhibition,[8]; at 50.0 µM,78.1% (active)
same,growth inhibition,[9]; at 1.2 µM,-52%
same,growth inhibition,[9]; at 3.7 µM,-21%
same,growth inhibition,[9]; at 11.0 µM,-26%
same,growth inhibition,[9]; at 33.0 µM,-6%
same,growth inhibition,[9]; at 100.0 µM,1%
same,growth inhibition,[10]; [17],44%
same,growth inhibition,[10]; [18],87% (active)
same,growth inhibition,[10]; at 50.0 µM,38.9%
same,growth inhibition,[11]; at 1.2 µM,-1%
same,growth inhibition,[11]; at 3.7 µM,-15%
same,growth inhibition,[11]; [17],0%
same,growth inhibition,[11]; at 11.0 µM,22%
same,growth inhibition,[11]; at 33.0 µM,46%
same,growth inhibition,[11]; [18],89% (active)
same,growth inhibition,[11]; at 50.0 µM,65.6%
same,growth inhibition,[11]; at 100.0 µM,53%
same,growth inhibition,[12]; at 1.2 µM,-20%
same,growth inhibition,[12]; at 3.7 µM,-20%
same,growth inhibition,[12]; at 11.0 µM,2%
same,growth inhibition,[12]; at 33.0 µM,41%
same,growth inhibition,[12]; at 100.0 µM,36%
same,growth inhibition,[13]; at 1.2 µM,-42%
same,growth inhibition,[13]; at 3.7 µM,-38%
same,growth inhibition,[13]; at 11.0 µM,9%
same,growth inhibition,[13]; at 33.0 µM,39%
same,growth inhibition,[13]; at 100.0 µM,58%
same,growth inhibition,[14]; at 1.2 µM,-39%
same,growth inhibition,[14]; at 3.7 µM,-16%
same,growth inhibition,[14]; at 11.0 µM,3%
same,growth inhibition,[14]; at 33.0 µM,35%
same,growth inhibition,[14]; at 100.0 µM,27%
same,growth inhibition,[15]; [17],100% (active)
same,growth inhibition,[15]; [18],100% (active)
same,growth inhibition,[15]; at 50.0 µM,81.1% (active)
same,growth inhibition,[16]; at 1.2 µM,-49%
same,growth inhibition,[16]; at 3.7 µM,-32%
same,growth inhibition,[16]; at 11.0 µM,-1%
same,growth inhibition,[16]; at 33.0 µM,33%
same,growth inhibition,[16]; at 100.0 µM,50%
